Consider 8 compounds from PubChem BioAssay (NCI).

Test systems include SR leukemia; RPMI-8226 leukemia; OVCAR-8 ovarian; OVCAR-5 ovarian; OVCAR-4 ovarian; SK-OV-3 ovarian; IGROV1 ovarian; OVCAR-3 ovarian; HS 578T breast; NCI/ADR-RES ovarian; T-47D breast; BT-549 breast; MDA-MB-435 melanoma; SW-620 colon; MCF7 breast; HCT-116 colon; HCC-2998 colon; KM12 colon.
Common to all, as to experiment: NCI-60 one-dose screen, 48 h (100 = growth as untreated, 0 = no growth, -100 = all killed)
Conditions in all cases: 10 µM unless noted

The panel holds about 83,000 compounds, 20% with a hit somewhere; the sample as a whole holds those more often.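 Percent growth is the endpoint: 0 to 100 indicates growth inhibition (40 means 60% inhibition), 0 means no net growth, and negative values indicate cell death.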 A number with no mark means an inactive call. Active and inactive are the calls of the source. How the source made its calls: active means growth percent below 10; inactive means the rest.

As for `COc1cc(C(=O)C[n+]2ccc3ccccc3c2)cc(OC)c1OC`, the growth is 102% in the test with SR leukemia; 111% in the test with RPMI-8226 leukemia; 100% in the test on OVCAR-8 ovarian; 102% with OVCAR-5 ovarian; 104% in the test with OVCAR-4 ovarian; 97.1% in the test on SK-OV-3 ovarian. In addition, the growth is 95.8% in the test with IGROV1 ovarian; 105% in the test on OVCAR-3 ovarian; 94% in the test with HS 578T breast; 101% in the test on NCI/ADR-RES ovarian; 96.3% in the test with T-47D breast; 107% in the test on BT-549 breast. Besides, the growth in the test on MDA-MB-435 melanoma was 100%; with SW-620 colon, 94%; in the test with MCF7 breast it was 96.3%; in the test with HCT-116 colon it was 95.9%; in the test with HCC-2998 colon, 103%; in the test with KM12 colon it was 96.1%.

`O=C1[C@H]2Cc3c([nH]c4ccccc34)[C@@H](c3ccc(Cl)cc3)N2C(=O)CN1C1CCN(Cc2c(Cl)cccc2Cl)CC1`: the growth is 29.8% in the test on SR leukemia; 88.4% in the test on RPMI-8226 leukemia; 89.2% with OVCAR-8 ovarian; 98.1% with OVCAR-5 ovarian; 87.1% in the test on OVCAR-4 ovarian; 108% in the test with SK-OV-3 ovarian. The growth was -44.1% (active) in the test on IGROV1 ovarian; 100% in the test with OVCAR-3 ovarian; 88.2% in the test with HS 578T breast; 81.5% with NCI/ADR-RES ovarian; 84.8% with T-47D breast; 97.2% in the test with BT-549 breast. Besides, the growth in the test on MDA-MB-435 melanoma is 97.1%; in the test with SW-620 colon it was 106%; with MCF7 breast it was 87%; in the test on HCT-116 colon it was 87.9%; in the test with HCC-2998 colon, 101%; with KM12 colon, 87.9%.

Take `COC[C@]12CC[C@@H](C)[C@H](C)[C@H]1C1=CC[C@@H]3[C@@]4(C)CCCNC(C)(C)[C@@H]4CC[C@@]3(C)[C@]1(C)CC2`: the growth is -3.33% (active) with SR leukemia; 2.86% (active) in the test on RPMI-8226 leukemia; 62.4% with OVCAR-8 ovarian; 61.6% with OVCAR-5 ovarian; 38% in the test with OVCAR-4 ovarian; 85.4% in the test on SK-OV-3 ovarian. Also, the growth with IGROV1 ovarian was 30.2%; in the test with OVCAR-3 ovarian it was 41.4%; in the test on HS 578T breast, 74.3%; with NCI/ADR-RES ovarian, 44.3%; in the test with T-47D breast, 39.8%; with BT-549 breast, 66.1%. In addition, the growth in the test on MDA-MB-435 melanoma was 9.61% (active); with SW-620 colon, -42.1% (active); with MCF7 breast, -33.2% (active); in the test with HCT-116 colon, 5.39% (active); in the test with HCC-2998 colon it was 20.1%; with KM12 colon it was 19.3%.

As to `Nc1ccc(-c2nnc(SCc3ccc(O)c4ncccc34)n2-c2ccccc2)cc1`, the growth was 36.5% in the test with SR leukemia; 11.6% in the test with RPMI-8226 leukemia; 12.5% with OVCAR-8 ovarian; 34.4% with OVCAR-5 ovarian; 12.4% in the test on OVCAR-4 ovarian; 8.19% (active) in the test with SK-OV-3 ovarian. For the same compound, the growth was 14.3% with IGROV1 ovarian; 19.2% in the test with OVCAR-3 ovarian; 5.08% (active) in the test on HS 578T breast; 45.2% in the test on NCI/ADR-RES ovarian; 15.2% in the test on T-47D breast; 18.5% in the test on BT-549 breast. Further, the growth in the test on MDA-MB-435 melanoma was 14.8%; in the test on SW-620 colon, 19.2%; in the test with MCF7 breast it was 5.58% (active); with HCT-116 colon, 8.87% (active); in the test on HCC-2998 colon it was 29.1%; in the test on KM12 colon, 17.8%.

Take `CCNC(=NCCCN(C)C)N/C(N)=N/c1nc2ccccc2s1`: the growth is 55.1% in the test on SR leukemia; 96.9% in the test with RPMI-8226 leukemia; 90.9% in the test on OVCAR-8 ovarian; 95.6% with OVCAR-5 ovarian; 107% in the test on OVCAR-4 ovarian; 89.9% in the test with SK-OV-3 ovarian. For the same compound, the growth with IGROV1 ovarian is 91.1%; in the test with OVCAR-3 ovarian it was 104%; with HS 578T breast, 92%; with NCI/ADR-RES ovarian, 96.8%; in the test with T-47D breast, 94.7%; with BT-549 breast, 97.1%. The growth in the test with MDA-MB-435 melanoma was 93.8%; in the test with SW-620 colon, 103%; with MCF7 breast, 82.8%; in the test with HCT-116 colon, 76.4%; with HCC-2998 colon it was 98.1%; in the test with KM12 colon, 93.9%.

For `NC(=S)N/N=C(/C=C/c1cn(-c2ccccc2)nc1-c1ccc(Cl)cc1)c1cc2ccccc2oc1=O`, the growth in the test on SR leukemia is 39.7%; in the test with RPMI-8226 leukemia it was 41%; in the test with OVCAR-8 ovarian it was 31.3%; in the test on OVCAR-5 ovarian it was 67.3%; in the test on OVCAR-4 ovarian, 39.4%; in the test on SK-OV-3 ovarian it was 85.2%. Also, the growth in the test on IGROV1 ovarian was 36%; in the test with OVCAR-3 ovarian it was 14.8%; in the test with HS 578T breast, 69.2%; in the test with NCI/ADR-RES ovarian it was 25.4%; in the test with T-47D breast, 38.7%; with BT-549 breast, 87.1%. Besides, the growth is 55.6% in the test on MDA-MB-435 melanoma; 29.6% in the test with SW-620 colon; 29.6% in the test with MCF7 breast; 31.1% in the test on HCT-116 colon; 66% in the test on HCC-2998 colon; 36.2% with KM12 colon.

Consider `COc1ccc(-c2cc(-c3ccc(Cl)cc3)nc3nc(N)nn23)cc1`, for which the growth in the test on SR leukemia was 93.6%; with RPMI-8226 leukemia, 108%; in the test with OVCAR-8 ovarian, 99.1%; in the test with OVCAR-5 ovarian it was 101%; in the test on OVCAR-4 ovarian it was 102%; with SK-OV-3 ovarian, 119%. For the same compound, the growth with IGROV1 ovarian was 98.2%; in the test with OVCAR-3 ovarian, 110%; with HS 578T breast, 109%; in the test with NCI/ADR-RES ovarian it was 102%; in the test on T-47D breast it was 91.4%; with BT-549 breast, 92.3%. In addition, the growth is 102% in the test on MDA-MB-435 melanoma; 104% in the test on SW-620 colon; 89.9% in the test with MCF7 breast; 98.8% in the test with HCT-116 colon; 100% in the test on HCC-2998 colon; 99.7% with KM12 colon.

Take `CC(C)=CCc1c(O)c(CC=C(C)C)c2c(c1O)C(=O)C1=C[C@@H]3C[C@H]4C(C)(C)O[C@@](C/C=C(\C)C(=O)O)(C3=O)[C@@]14O2`: the growth in the test with SR leukemia was -4.41% (active); in the test on RPMI-8226 leukemia it was -23.1% (active); with OVCAR-8 ovarian, 10.1%; in the test with OVCAR-5 ovarian it was 8.41% (active); in the test with OVCAR-4 ovarian, 33.2%; in the test with SK-OV-3 ovarian it was 42.4%. The growth in the test with IGROV1 ovarian was -21.8% (active); with OVCAR-3 ovarian it was -55% (active); in the test with HS 578T breast, 27.7%; in the test on NCI/ADR-RES ovarian it was 10.7%; with T-47D breast it was 1.27% (active); in the test on BT-549 breast, -8.98% (active). The growth with MDA-MB-435 melanoma was -5.58% (active); in the test on SW-620 colon, -34.6% (active); in the test on MCF7 breast, -5.87% (active); in the test on HCT-116 colon it was -35.8% (active); in the test on HCC-2998 colon it was -87.1% (active); in the test with KM12 colon, -18.4% (active).
